# According to PubChem BioAssay (EPA / NIEHS):
# Results filed as inconclusive are left out. The source made the active and inactive calls. How the source made its calls, unless noted: active means hit-call score of the fitted dose curve at least 0.9, where 1 is the maximum; inactive means score below 0.9.
# Legend:
# [1] = molecular target: Retinoic acid receptor RXR-alpha (Homo sapiens) (UniProt P19793); test: ATG_RXRa_TRANS: Attagene TRANS-FACTORIAL HepG2 Assay for human Retinoid X Receptor alpha (RXRa) (AID 2283012; active means hit-call score of the fitted dose curve at least 0.9, where 1 is the maximum)
# Sequence of Retinoic acid receptor RXR-alpha (Homo sapiens) (P19793 whole entry, looked up, the tested form may be a part): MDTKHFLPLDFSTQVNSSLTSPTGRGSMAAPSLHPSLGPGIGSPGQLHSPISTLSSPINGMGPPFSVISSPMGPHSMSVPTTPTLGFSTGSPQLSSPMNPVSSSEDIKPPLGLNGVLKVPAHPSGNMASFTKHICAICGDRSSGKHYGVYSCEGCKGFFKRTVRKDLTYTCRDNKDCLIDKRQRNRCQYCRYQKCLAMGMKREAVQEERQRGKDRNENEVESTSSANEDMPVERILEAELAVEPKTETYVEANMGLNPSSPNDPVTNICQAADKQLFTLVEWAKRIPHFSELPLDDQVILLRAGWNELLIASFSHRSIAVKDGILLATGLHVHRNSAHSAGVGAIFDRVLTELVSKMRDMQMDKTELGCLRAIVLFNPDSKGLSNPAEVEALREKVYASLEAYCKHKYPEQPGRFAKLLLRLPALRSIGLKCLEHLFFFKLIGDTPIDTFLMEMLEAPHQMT
# In short: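 Cells (HepG2) carried transiently transfected GAL4-responsive reporter units. Following a 24 h chemical incubation, reporter mRNA induction was read via RT-PCR fragment analysis; DMSO served as negative control and baseline.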
# [2] = molecular target: human Retinoid X Receptor beta (RXRb), RXRB (gene 6257) (UniProt P28702); test: ATG_RXRb_TRANS: Attagene TRANS-FACTORIAL HepG2 Assay for human Retinoid X Receptor beta (RXRb) (AID 2283013; active means hit-call score of the fitted dose curve at least 0.9, where 1 is the maximum)
# Sequence of human Retinoid X Receptor beta (RXRb), RXRB (gene 6257) (P28702 whole entry, looked up): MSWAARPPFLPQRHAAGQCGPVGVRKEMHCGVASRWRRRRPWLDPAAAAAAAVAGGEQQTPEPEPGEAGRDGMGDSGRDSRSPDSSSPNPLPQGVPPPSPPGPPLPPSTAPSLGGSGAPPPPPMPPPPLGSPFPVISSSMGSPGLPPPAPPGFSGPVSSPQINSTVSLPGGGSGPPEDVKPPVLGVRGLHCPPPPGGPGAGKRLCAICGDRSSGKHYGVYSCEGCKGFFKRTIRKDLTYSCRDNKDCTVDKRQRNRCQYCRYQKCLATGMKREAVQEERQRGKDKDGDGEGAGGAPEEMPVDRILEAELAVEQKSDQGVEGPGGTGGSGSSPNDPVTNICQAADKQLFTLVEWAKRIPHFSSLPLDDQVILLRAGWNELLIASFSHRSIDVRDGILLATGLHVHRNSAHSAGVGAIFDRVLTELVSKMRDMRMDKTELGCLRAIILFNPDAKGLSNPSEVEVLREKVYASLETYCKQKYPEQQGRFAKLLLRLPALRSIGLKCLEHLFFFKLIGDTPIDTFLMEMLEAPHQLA
# In short: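 Multiplexed TRANS reporter assay in HepG2; 24 h dosing; reporter mRNA by RT-PCR/CE fluorescence; gain-of-signal relative to DMSO.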
# [3] = molecular target: human Thyroid Receptor alpha (THRa1), THRA (gene 7067) (UniProt P10827); test: ATG_THRa1_TRANS: Attagene TRANS-FACTORIAL HepG2 Assay for human Thyroid Receptor alpha (THRa1) (AID 2283014; active means hit-call score of the fitted dose curve at least 0.9, where 1 is the maximum)
# Sequence of human Thyroid Receptor alpha (THRa1), THRA (gene 7067) (P10827 whole entry, looked up, the tested form may be a part): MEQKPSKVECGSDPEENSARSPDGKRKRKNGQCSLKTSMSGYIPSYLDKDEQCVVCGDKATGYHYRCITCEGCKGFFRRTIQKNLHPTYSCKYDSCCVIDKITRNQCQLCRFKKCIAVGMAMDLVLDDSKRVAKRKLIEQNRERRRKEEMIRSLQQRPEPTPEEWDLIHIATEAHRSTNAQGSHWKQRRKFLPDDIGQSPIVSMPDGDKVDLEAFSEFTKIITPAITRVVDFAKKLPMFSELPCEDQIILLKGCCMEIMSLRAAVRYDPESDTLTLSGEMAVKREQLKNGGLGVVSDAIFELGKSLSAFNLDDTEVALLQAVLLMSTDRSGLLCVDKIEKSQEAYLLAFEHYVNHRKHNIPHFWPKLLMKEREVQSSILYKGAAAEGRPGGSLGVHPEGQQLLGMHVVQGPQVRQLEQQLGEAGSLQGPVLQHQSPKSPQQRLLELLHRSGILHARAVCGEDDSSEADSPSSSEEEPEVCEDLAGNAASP
# In short: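 Transcripts from GAL4-UAS-driven reporters, measured after 24 h compound exposure by RT-PCR plus capillary electrophoresis of 6-FAM-labeled fragments, were fitted for gain of signal relative to DMSO. Cells: transiently transfected HepG2 expressing NR-Gal4 chimeras.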
# [4] = read-out: E-selectin (Homo sapiens) (UniProt P16581); test: BSK_3C_Eselectin: BioMAP Diversity Plus: 3C Assay for Eselectin Biomarker Activity (AID 2283015); settings: primary human endothelial cells (HUVEC); actives raise or lower the signal;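 on outcome: cell surface E-selectin protein quantified by ELISA 24 h after dosing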
# In short: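 E-selectin ELISA readout, fitted bidirectionally relative to DMSO, taken 24 h post-dosing in HUVEC cultures of the 3C system. Overt cytotoxicity tracked with sulforhodamine B staining of parallel wells.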
# [5] = read-out: Interleukin-1 alpha (IL1a), IL1A (gene 3552); test: BSK_BE3C_IL1a: BioMAP Diversity Plus: BE3C Assay for Interleukin-1 alpha (IL1a) Biomarker Activity (AID 2283016); settings: primary human bronchial epithelial cells; actives raise or lower the signal
# In short: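 Cultures of primary human bronchial epithelial cells receive test chemical. After 24 h, IL-1a is quantified by ELISA, while parallel wells are fixed in TCA and SRB-stained for total protein. Changes in either direction are fitted relative to DMSO.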
# [6] = read-out: Monocyte Chemoattractant Protein-1 (MCP1), CCL2 (gene 6347); test: BSK_3C_MCP1: BioMAP Diversity Plus: 3C Assay for Monocyte Chemoattractant Protein-1 (MCP1) Biomarker Activity (AID 2283017); settings: primary human endothelial cells (HUVEC); actives raise or lower the signal
# In short: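 MCP-1 was measured by ELISA 24 h after dosing in primary HUVEC 3C cultures and fitted in both directions relative to DMSO; cytotoxicity was checked by SRB total-protein staining in parallel wells.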
# [7] = read-out: Monocyte Chemoattractant Protein-1 (MCP1), CCL2 (gene 6347); test: BSK_4H_MCP1: BioMAP Diversity Plus: 4H Assay for Monocyte Chemoattractant Protein-1 (MCP1) Biomarker Activity (AID 2283018); settings: primary human endothelial cells (HUVEC); actives raise or lower the signal
# In short: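 Readout: MCP-1 ELISA on compound-treated HUVEC, sampled 24 h post-dosing. Baseline and negative control DMSO; bidirectional fit. Overt toxicity checked alongside by sulforhodamine B protein staining at time of biomarker measurement.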
# [8] = read-out: Human Leukocyte Antigen - DR isotype (HLADR), HLA-DRA (gene 3122); test: BSK_3C_HLADR: BioMAP Diversity Plus: 3C Assay for Human Leukocyte Antigen - DR isotype (HLADR) Biomarker Activity (AID 2283019); settings: primary human endothelial cells (HUVEC); actives raise or lower the signal;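 on outcome: ELISA of cell-surface HLA-DR on HUVEC 24 h after dosing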
# In short: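 Bidirectional fitting against DMSO was applied to the HLA-DR ELISA signal from human umbilical vein endothelial cells, 24 h post-dose. Cytotoxicity came from parallel SRB total-protein staining; 3C proliferation was counted by SRB at 48 h.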
# [9] = read-out: Interleukin-8 (IL8), CXCL8 (gene 3576); test: BSK_3C_IL8: BioMAP Diversity Plus: 3C Assay for Interleukin-8 (IL8) Biomarker Activity (AID 2283020); settings: primary human endothelial cells (HUVEC); actives raise or lower the signal
# In short: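 Human vascular endothelial cells (umbilical vein) in the 3C system; IL-8 level detected by ELISA at 24 h post-dose, with DMSO as baseline.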
# [10] = read-out: Monokine induced gamma interferon (MIG), CXCL9 (gene 4283); test: BSK_3C_MIG: BioMAP Diversity Plus: 3C Assay for Monokine induced gamma interferon (MIG) Biomarker Activity (AID 2283021); settings: primary human endothelial cells (HUVEC); actives raise or lower the signal
# In short: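 After 24 h of treatment, human umbilical vein endothelial cultures (3C system) had their MIG biomarker level determined by ELISA, with DMSO serving as negative control.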
# [11] = molecular target: human Vitamin D Receptor (VDR), VDR (gene 7421) (UniProt P11473); test: ATG_VDR_TRANS: Attagene TRANS-FACTORIAL HepG2 Assay for human Vitamin D Receptor (VDR) (AID 2283022; active means hit-call score of the fitted dose curve at least 0.9, where 1 is the maximum)
# Sequence of human Vitamin D Receptor (VDR), VDR (gene 7421) (P11473 whole entry, looked up, the tested form may be a part): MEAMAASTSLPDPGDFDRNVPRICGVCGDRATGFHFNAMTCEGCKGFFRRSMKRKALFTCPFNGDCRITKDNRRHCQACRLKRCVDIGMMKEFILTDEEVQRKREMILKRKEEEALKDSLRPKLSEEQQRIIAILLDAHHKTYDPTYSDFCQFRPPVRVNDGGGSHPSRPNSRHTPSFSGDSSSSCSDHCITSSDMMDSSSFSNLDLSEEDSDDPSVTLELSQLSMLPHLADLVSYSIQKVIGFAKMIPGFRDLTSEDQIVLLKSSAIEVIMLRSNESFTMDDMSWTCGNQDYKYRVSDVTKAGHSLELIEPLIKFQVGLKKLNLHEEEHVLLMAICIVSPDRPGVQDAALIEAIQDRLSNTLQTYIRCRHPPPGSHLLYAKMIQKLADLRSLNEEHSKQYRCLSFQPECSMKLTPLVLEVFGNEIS
# In short: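 Transactivation by an exogenous VDR-Gal4 chimera in transiently transfected HepG2 cells was measured as reporter transcript level 24 hours after chemical treatment. RT-PCR products were analysed by capillary electrophoresis and fitted in the positive direction relative to DMSO.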
# [12] = BSK_3C_SRB: Viability Assessment in the BioMAP Diversity Plus: 3C Assay (AID 2283023); settings: primary human endothelial cells (HUVEC);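 further: fitted both ways against DMSO so a hit may be signal rise or drop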
# In short: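 Cytotoxicity readout in parallel HUVEC 3C cultures: after 24 h compound exposure, cells fixed with 10% TCA, stained with 0.1% SRB and read at 560 nm. Gain or loss relative to DMSO fitted.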
# [13] = read-out: Matrix Metallopeptidase 1 (MMP1), MMP1 (gene 4312); test: BSK_BE3C_MMP1: BioMAP Diversity Plus: BE3C Assay for Matrix Metallopeptidase 1 (MMP1) Biomarker Activity (AID 2283024); settings: primary human bronchial epithelial cells; actives raise or lower the signal
# In short: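 Dose cells, wait 24 h, run MMP1 ELISA; cells are human bronchial epithelial primaries. Both increases and decreases relative to DMSO counted.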
# [14] = read-out: Pselectin, SELP (gene 6403); test: BSK_4H_Pselectin: BioMAP Diversity Plus: 4H Assay for Pselectin Biomarker Activity (AID 2283026); settings: primary human endothelial cells (HUVEC); actives raise or lower the signal
# In short: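 Human vascular endothelium from umbilical vein; P-selectin measured by ELISA at 24 h post-dose, with cytotoxicity checked by sulforhodamine B total-protein staining in parallel cultures (0.1% SRB after 10% TCA fixation, read at 560 nm).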
# [15] = BSK_4H_SRB: Viability Assessment in the BioMAP Diversity Plus: 4H Assay (AID 2283027); settings: primary human endothelial cells (HUVEC);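 further: cells exposed to compound for 24 h before staining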;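 on AC50: curves fitted both ways versus DMSO so AC50 may be loss or gain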
# In short: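 Human umbilical vein endothelial cells, 24 h after chemical dosing; total protein measured by 0.1% sulforhodamine B staining after 10% TCA fixation, read at 560 nm. Bidirectional fitting against DMSO.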
# [16] = BSK_BE3C_SRB: Viability Assessment in the BioMAP Diversity Plus: BE3C Assay (AID 2283028); settings: primary human bronchial epithelial cells;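 on AC50: fitted both ways so AC50 may mark signal gain or loss versus DMSO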
# In short: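 Cytotoxicity read-out: SRB (0.1%) staining of TCA-fixed (10%) human lung bronchial epithelial cells, absorbance 560 nm, 24 h post-dosing. Curves fitted both directions relative to DMSO.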
# [17] = read-out: Thrombomodulin, THBD (gene 7056); test: BSK_3C_Thrombomodulin: BioMAP Diversity Plus: 3C Assay for Thrombomodulin Biomarker Activity (AID 2283029); settings: primary human endothelial cells (HUVEC); actives raise or lower the signal
# In short: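 Thrombomodulin ELISA, human primary HUVEC, 24 h post-dose; data fitted in both directions relative to DMSO.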
# [18] = read-out: Urokinase-type plasminogen activator receptor (uPAR), PLAUR (gene 5329); test: BSK_4H_uPAR: BioMAP Diversity Plus: 4H Assay for Urokinase-type plasminogen activator receptor (uPAR) Biomarker Activity (AID 2283030); settings: primary human endothelial cells (HUVEC); actives raise or lower the signal
# In short: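 uPAR level read by ELISA on HUVEC cultures (BioMAP 4H) 24 h post-dosing, analyzed for gain or loss relative to DMSO. Parallel SRB staining assessed overt cytotoxicity.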
# [19] = BSK_3C_Vis: BioMAP Diversity Plus: 3C Assay for Morphology Visualization (AID 2283025); settings: primary human endothelial cells (HUVEC);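 further: fitted both ways so gain or loss versus DMSO counts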
# In short: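 Endothelial cells from human umbilical vein were treated with test chemicals for 24 h and inspected by light microscopy for changes in cell conformation.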
# [20] = molecular target: human RAR-related Orphan Receptor gamma (RORg), RORC (gene 6097) (UniProt P51449); test: ATG_RORg_TRANS: Attagene TRANS-FACTORIAL HepG2 Assay for human RAR-related Orphan Receptor gamma (RORg) (AID 2283011; active means hit-call score of the fitted dose curve at least 0.9, where 1 is the maximum;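 on AC50: potency for induction of reporter transcripts above DMSO so activators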)
# Sequence of human RAR-related Orphan Receptor gamma (RORg), RORC (gene 6097) (P51449 whole entry, looked up, the tested form may be a part): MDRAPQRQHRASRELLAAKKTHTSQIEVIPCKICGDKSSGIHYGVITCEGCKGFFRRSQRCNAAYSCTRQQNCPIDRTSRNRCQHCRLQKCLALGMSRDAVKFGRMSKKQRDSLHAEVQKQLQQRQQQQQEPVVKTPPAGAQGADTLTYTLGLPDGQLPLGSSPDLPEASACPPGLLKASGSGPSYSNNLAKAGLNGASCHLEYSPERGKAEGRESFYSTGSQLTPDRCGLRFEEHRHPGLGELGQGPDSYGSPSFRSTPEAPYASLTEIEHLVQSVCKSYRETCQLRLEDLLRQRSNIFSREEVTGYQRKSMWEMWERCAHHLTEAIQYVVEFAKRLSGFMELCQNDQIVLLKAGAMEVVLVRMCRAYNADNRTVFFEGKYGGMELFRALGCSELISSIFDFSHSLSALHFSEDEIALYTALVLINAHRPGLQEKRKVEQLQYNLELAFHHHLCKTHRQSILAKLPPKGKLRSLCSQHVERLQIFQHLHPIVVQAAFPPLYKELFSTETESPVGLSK
# In short: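 Reporter transcripts from a transfected RORg-GAL4 chimera in HepG2 cells were quantified 24 h after dosing by RT-PCR, 6-FAM labelling, HpaI digestion and capillary electrophoresis; increases over DMSO baseline were fitted.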
# Sequence of E-selectin (Homo sapiens) (P16581 whole entry, looked up): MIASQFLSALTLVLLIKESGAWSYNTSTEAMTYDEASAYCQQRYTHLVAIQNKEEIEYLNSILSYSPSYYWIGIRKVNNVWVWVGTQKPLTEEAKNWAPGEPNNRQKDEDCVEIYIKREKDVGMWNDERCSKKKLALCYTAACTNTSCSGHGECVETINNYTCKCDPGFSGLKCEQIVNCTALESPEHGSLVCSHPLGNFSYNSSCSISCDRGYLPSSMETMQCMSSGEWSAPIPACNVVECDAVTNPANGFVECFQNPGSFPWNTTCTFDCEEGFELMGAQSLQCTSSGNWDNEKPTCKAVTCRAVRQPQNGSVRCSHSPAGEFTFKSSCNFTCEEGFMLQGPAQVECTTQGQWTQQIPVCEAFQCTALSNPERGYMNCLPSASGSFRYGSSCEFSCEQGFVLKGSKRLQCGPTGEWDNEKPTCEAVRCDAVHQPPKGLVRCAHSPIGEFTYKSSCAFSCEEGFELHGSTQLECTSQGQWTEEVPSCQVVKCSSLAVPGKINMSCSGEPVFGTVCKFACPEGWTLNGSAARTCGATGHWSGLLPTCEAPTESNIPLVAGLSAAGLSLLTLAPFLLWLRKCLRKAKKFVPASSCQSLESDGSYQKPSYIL
compound,measurement,setting,value
COc1cc2c(c(OC)c1OC)-c1ccc(OC)c(=O)cc1[C@@H](NC(C)=O)CC2,outcome,[1],inactive
same,outcome,[2],inactive
same,outcome,[3],inactive
same,outcome,[4],inactive
same,outcome,[5],inactive
same,outcome,[6],inactive
same,outcome,[7],inactive
same,AC50,[8],1.07 µM (active)
same,outcome,[9],inactive
same,outcome,[10],inactive
same,outcome,[11],inactive
same,AC50,[12],148 nM (active)
same,outcome,[13],inactive
same,AC50,[14],293 nM (active)
same,AC50,[15],148 nM (active)
same,outcome,[16],inactive
same,outcome,[17],inactive
same,AC50,[18],148 nM (active)
NC(=O)N1c2ccccc2C=Cc2ccccc21,outcome,[1],inactive
same,outcome,[3],inactive
same,outcome,[4],inactive
same,outcome,[5],inactive
same,outcome,[7],inactive
same,outcome,[8],inactive
same,outcome,[9],inactive
same,outcome,[10],inactive
same,outcome,[12],inactive
same,outcome,[13],inactive
same,outcome,[14],inactive
same,outcome,[15],inactive
same,outcome,[16],inactive
same,outcome,[18],inactive
c1ccc2cc3ccccc3cc2c1,outcome,[1],inactive
same,outcome,[3],inactive
same,outcome,[4],inactive
same,outcome,[5],inactive
same,outcome,[6],inactive
same,outcome,[7],inactive
same,outcome,[8],inactive
same,outcome,[9],inactive
same,outcome,[10],inactive
same,outcome,[11],inactive
same,outcome,[12],inactive
same,outcome,[13],inactive
same,outcome,[19],inactive
same,outcome,[14],inactive
same,outcome,[15],inactive
same,outcome,[16],inactive
same,outcome,[17],inactive
same,outcome,[18],inactive
O=C(NO)C1(NS(=O)(=O)c2ccc(Oc3ccc(F)cc3)cc2)CCOCC1,outcome,[20],inactive
same,outcome,[3],inactive
same,outcome,[4],inactive
same,outcome,[5],inactive
same,outcome,[7],inactive
same,outcome,[8],inactive
same,outcome,[9],inactive
same,outcome,[10],inactive
same,outcome,[11],inactive
same,outcome,[12],inactive
same,outcome,[13],inactive
same,outcome,[14],inactive
same,outcome,[15],inactive
same,outcome,[16],inactive
same,outcome,[17],inactive
same,outcome,[18],inactive
O=C1CN(N=Cc2ccc([N+](=O)[O-])o2)C(=O)N1,outcome,[1],inactive
same,AC50,[2],45.6 µM (active)
same,outcome,[3],inactive
same,AC50,[4],9.86 µM (active)
same,outcome,[5],inactive
same,outcome,[6],inactive
same,outcome,[7],inactive
same,outcome,[8],inactive
same,outcome,[9],inactive
same,outcome,[10],inactive
same,outcome,[11],inactive
same,outcome,[12],inactive
same,outcome,[13],inactive
same,outcome,[19],inactive
same,outcome,[14],inactive
same,outcome,[15],inactive
same,outcome,[16],inactive
same,outcome,[18],inactive
COc1cc(C(C)C)c2c(c1)S(=O)(=O)N(COc1cc(=O)n3cccc(OCCN4CCCCC4)c3n1)C2=O,AC50,[20],3.78 µM (active)
same,outcome,[3],inactive
same,AC50,[4],6.54 µM (active)
same,AC50,[5],8.48 µM (active)
same,outcome,[6],inactive
same,outcome,[7],inactive
same,AC50,[8],8.31 µM (active)
same,outcome,[9],inactive
same,outcome,[10],inactive
same,outcome,[11],inactive
same,outcome,[12],inactive
same,outcome,[13],inactive
same,outcome,[19],inactive
same,AC50,[14],5000 nM (active)
same,outcome,[15],inactive
same,AC50,[16],8.23 µM (active)
same,outcome,[17],inactive
same,AC50,[18],4050 nM (active)
Cc1ccc(S(=O)(=O)NC(=O)NN2CCCCCC2)cc1,outcome,[1],inactive
same,outcome,[2],inactive
same,outcome,[4],inactive
same,outcome,[5],inactive
same,outcome,[6],inactive
same,outcome,[7],inactive
same,outcome,[8],inactive
same,outcome,[9],inactive
same,outcome,[10],inactive
same,outcome,[11],inactive
same,outcome,[12],inactive
same,outcome,[13],inactive
same,outcome,[14],inactive
same,outcome,[15],inactive
same,outcome,[16],inactive
same,outcome,[18],inactive
FC(F)C(F)(F)COCC1CO1 (stereo not drawn),outcome,[20],inactive
same,outcome,[4],inactive
same,outcome,[5],inactive
same,outcome,[7],inactive
same,outcome,[8],inactive
same,outcome,[9],inactive
same,outcome,[10],inactive
same,outcome,[11],inactive
same,outcome,[12],inactive
same,outcome,[13],inactive
same,outcome,[14],inactive
same,outcome,[15],inactive
same,outcome,[16],inactive
same,outcome,[17],inactive
same,outcome,[18],inactive
